Test results as given in PubChem BioAssay AID651551 (Sanford-Burnham Center for Chemical Genomics, 2012).

Assay: GAPDH versus PEG-3 reporter suppression – cell-based, luminescence, counter-screen for PEG-3 promoter inhibitor project, SAR follow-up (AID 651551)
Details: HeLa PEG-Prom / GAPDH luciferase reporter, 6 or 24 h, run 2, 6 h; at 99 µM (top of the series)

Q: With `COc1ccc(-n2nc(C(=O)NCC(=O)Nc3cccc(OC)c3)c3ccccc3c2=O)cc1` as the molecule, how does the inhibition % (higher = more inhibition) read?
A: 28.5%

Q: For `Cc1cc(NC(=O)c2ccccc2)n(-c2nc3ccccc3[nH]2)n1`, which inhibition % (higher = more inhibition) is on record?
A: 15.3%

Q: For `Cc1cc(NC(=O)c2ccccc2)n(-c2nc3ccccc3n2C)n1`, which inhibition % (higher = more inhibition) is on record?
A: 16.7%

Q: For `COc1ccc(-n2nc(C(=O)NCC(=O)Nc3ccc(OC)c(OC)c3)c3ccccc3c2=O)cc1`, which inhibition % (higher = more inhibition) is on record?
A: 55.7%

Q: For `COCCCNC(=O)c1ccc(Cn2c(=O)c3ccccc3n(Cc3ccccc3C#N)c2=O)cc1`, which inhibition % (higher = more inhibition) is on record?
A: 21.9%

Q: With `COc1ccc(Cl)cc1Nc1nc(-c2sc(NC(=O)c3ccccc3)nc2C)cs1` as the molecule, how does the inhibition % (higher = more inhibition) read?
A: 33.6%

Q: Which inhibition % (higher = more inhibition) does the source give for `Cc1nc(NC(=O)c2ccccc2)sc1-c1csc(Nc2ccccc2)n1` here?
A: 74.5%

Q: For `CCn1cc(C(=O)NCc2ccco2)c(=O)c2cc(S(=O)(=O)N3CCCC3)ccc21`, which inhibition % (higher = more inhibition) is on record?
A: 42.1%

Q: Which inhibition % (higher = more inhibition) does the source give for `Cc1cc(NC(=O)c2ccccc2C(F)(F)F)n(-c2nc3ccccc3[nH]2)n1` here?
A: 91.4%

Q: For `COc1ccc(-n2nc(C(=O)NCC(=O)Nc3cc(OC)c(OC)c(OC)c3)c3ccccc3c2=O)cc1OC`, which inhibition % (higher = more inhibition) is on record?
A: 26.1%

Q: For `CCn1nc(C(=O)Nc2nc(-c3ccccn3)cs2)c2ccccc2c1=O`, which inhibition % (higher = more inhibition) is on record?
A: 72.7%

Q: With `Cc1cc(NC(=O)c2cccc(C)c2C)n(-c2nc3ccccc3[nH]2)n1` as the molecule, how does the inhibition % (higher = more inhibition) read?
A: 19.1%

Q: With `O=C(Nc1nc2ccccc2s1)c1nn(-c2ccccc2)c(=O)c2ccccc12` as the molecule, how does the inhibition % (higher = more inhibition) read?
A: 6.36%

Q: For `Cc1ccc(Cl)cc1Nc1nc(-c2sc(NC(=O)c3ccco3)nc2C)cs1`, which inhibition % (higher = more inhibition) is on record?
A: 71%

Q: Which inhibition % (higher = more inhibition) does the source give for `CCCn1nc(C(=O)Nc2nc(-c3ccncc3)cs2)c2ccccc2c1=O` here?
A: 56.1%

Q: For `O=C(Nc1nc(-c2ccccc2)cs1)c1nn(-c2ccccc2)c(=O)c2ccccc12`, which inhibition % (higher = more inhibition) is on record?
A: 28.9%

Q: Which inhibition % (higher = more inhibition) does the source give for `Cc1nc(NC(=O)c2ccccc2)sc1-c1csc(Nc2ccccc2Cl)n1` here?
A: -2.1%

Q: For `CCCn1nc(C(=O)Nc2nc(-c3ccccn3)cs2)c2ccccc2c1=O`, which inhibition % (higher = more inhibition) is on record?
A: 64.7%

Q: Which inhibition % (higher = more inhibition) does the source give for `Cc1nc(NC(=O)c2ccccc2)sc1-c1csc(Nc2cccc(Cl)c2C)n1` here?
A: 35.5%

Q: With `Cc1cc(NC(=O)c2ccccc2C)n(-c2nc3ccccc3[nH]2)n1` as the molecule, how does the inhibition % (higher = more inhibition) read?
A: 26.1%

Q: Which inhibition % (higher = more inhibition) does the source give for `CCCn1nc(C(=O)Nc2nc3ccccc3s2)c2ccccc2c1=O` here?
A: 12.5%

Q: For `COc1ccccc1Nc1nc(-c2sc(NC(=O)c3ccco3)nc2C)cs1`, which inhibition % (higher = more inhibition) is on record?
A: 72.7%

Q: Which inhibition % (higher = more inhibition) does the source give for `O=C(Nc1nccs1)c1nn(-c2ccccc2)c(=O)c2ccccc12` here?
A: 50.3%
